Assay [1] can be described thus: UWB1.289 Cancer Cell Toxicity qHTS against the NCATS CANVASS Library (AID 1347347). Further: nearly all actives have a fitted effect of over 60% in size. Further: potency means the concentration at half of the fitted maximal effect. In a few lines:
(§1)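 Step one: seed 1000 cells per well. Step two: incubate 4 h. Step three: add test compounds in 11 concentrations. Step four: culture 72 h, then add CellTiter-Glo and record luminescence after 15min.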

Assay [2] can be described thus: A2780 Cisplatin Sensitive Ovarian Cancer Cell Toxicity qHTS against the NCATS CANVASS Library (AID 1347353). Further: nearly all actives have a fitted effect of over 60% in size. Further: potency means the concentration at half of the fitted maximal effect. Put shortly: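 Luminescent ATP content (ATPLite, 10 min at room temperature) served as the read-out after cells had been exposed to compounds for 72 hours at 37 °C. Dosing followed an 11-point concentration series.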
The nature of assay [3]: HEK-293 Cancer Cell Toxicity qHTS against the NCATS CANVASS Library (AID 1347355). Further: nearly all actives have a fitted effect of over 65% in size. Further: potency means the concentration at half of the fitted maximal effect. On outcome: series mostly up to about 46 µM. In a few lines:
(§2)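 Luminescent ATP read-out (CellTiter-Glo, 15min at room temperature) measures survival after cells face an 11-point compound series for 72 hours at 37 degrees C/5% CO2.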

Assay [4] concerns NAD(P)H diaphorase (Clostridium kluyveri). As to the kind of experiment: Diaphorse counterscreen qHTS: Assay Interference Panel against the NCATS CANVASS Library (AID 1347362). In a few lines:
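Clostridium kluyveri diaphorase in PBS + 0.01% Tween-20 preincubated 15 min with compounds. Resazurin and NADH then added for 5 min at room temperature in the dark; resorufin fluorescence read (ex 525, em 598).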

A short description of assay [5]: SDT Cancer Cell Toxicity qHTS against the NCATS CANVASS Library (AID 1347365). Further: nearly all actives have a fitted effect of over 60% in size. Further: potency means the concentration at half of the fitted maximal effect. Put shortly: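 qHTS, SDT dog glioma line, 500 cells/well; cpds 11 pts; 72 hr, 37C, 5% CO2; CellTiterGlo ATP luminescence.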
The nature of assay [6]: qHTS for Hypoxia signaling pathway (HIF-1) antagonists against the NCATS CANVASS Library (AID 1347374). Further: nearly all actives have a fitted effect of over 60% in size. Further: potency means the concentration at half of the fitted maximal effect. In a few lines: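 HRE-bla ME-180 cells in medium with 0.5% dialyzed FBS received compounds (11-point series) plus CoCl2 (60 uM addition stock) for 17 hrs at 37C. Beta-lactamase activity read with CCF4 (405 nm ex, 460/530 nm em); CellTiter-Glo viability measured in same wells.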

Assay [7] is described as follows: qHTS for Hypoxia signaling pathway (HIF-1) agonists against the NCATS CANVASS Library (AID 1347375). In a few lines:
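ME-180 HRE-bla reporter cells; 2,000/well, 0.5% dialyzed FBS; cpd added after 5 h, 17 h 37C/5% CO2; CCF4-AM 2 h RT; FRET 460/530 nm; CellTiter-Glo viability same wells, 30 min.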

A short description of assay [8]: DH5-alpha competent E. coli microbial cell viability qHTS against the NCATS CANVASS Library (AID 1347377). The note with it: outcome: dose series up to 46.1 µM unless noted. In a few lines: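 qHTS, 11-pt; E. coli DH5-alpha, 0.2 OD; o/n 37C/5% CO2; BacTiter-Glo, 20 min RT; luminescence.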
Assay [9] can be described thus: qHTS for H2AX Agonists against the NCATS CANVASS Library (AID 1347378). Further: potency means the concentration at half of the fitted maximal effect. In a few lines:
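CHO-K1 cells were plated overnight at 37C, then exposed to compounds (concentration series, 0.76% DMSO final) for 3 hr at 37C. Lysates received Eu-cryptate anti-pH2AX (S139) and d2 anti-H2AX antibodies; after 24 hr at room temperature, TR-FRET 665/620 nm ratio was read.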

The nature of assay [10]: Secretion counterscreen for inhibitors of the SERCaMP assay screened against the NCATS CANVASS Library (AID 1347390).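 Further: light from luciferase secreted into medium read as a measure of general secretion.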 Further: potency means the concentration at half of the fitted maximal effect. Put shortly: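 SH-SY5Y cells expressing constitutively secreted GLuc, 1000 cells/well, attached 4 h at 37C, then exposed to compounds (0.001 - 77 uM, 11-pnt series) for 20 h. Coelenterazine added; luminescence read to flag secretory-pathway interferers.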

Assay [11] is described as follows: qHTS for inhibitors of ER calcium dysfunction: SERCaMP assay screened against the NCATS CANVASS Library (AID 1347393). Further: nearly all actives have a fitted effect of over 40% in size. Further: potency means the concentration at half of the fitted maximal effect. In a few lines:
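SH-SY5Y GLuc-SERCaMP, 1000 cells/well, 4 h attach; cpd 16 h, 37C/5% CO2; thapsigargin (added as 6x 600 nM) 4 h; coelenterazine; luminescence. Reduced reporter release = ER Ca stabilization.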

The nature of assay [12]: qHTS for inhibitors of Wild type Zika virus screened against the NCATS CANVASS Library (AID 1347396).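 Further: ATP luminescence of surviving cells so rescue from viral cell killing; series mostly up to about 46 µM.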 In a few lines: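 Vero 766 cells, 1000/well, o/n attach; cpds pin-transferred (11-pt qHTS); WT Zika added; 72 h, 37C, 5% CO2; CellTiter Glo lumi. Uninfected + vehicle = 100% inhibition.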
Assay [13] in a line: Viability qHTS for inhibitors of the SERCaMP assay screened against the NCATS CANVASS Library (AID 1347400). Further: nearly all actives have a fitted effect of over 70% in size. Further: potency means the concentration at half of the fitted maximal effect. Put shortly: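 SH-SY5Y SERCaMP MJH297 cells, 1000/well; 4 h settle, 37C/5% CO2; pin-transferred cpds; 48 h; CellTiter-Glo lum. Pos ctrl bortezomib 0.0001 - 4.6 uM.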
The nature of assay [14]: Redox Reaction Profiling qHTS: Assay Interference Panel against the NCATS CANVASS Library (AID 1347401). Put shortly:
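Compounds in 11-point series incubated with 5 uM resazurin and 200 uM DTT in 50 mM HEPES pH 7.3, 50 mM NaCl. Resorufin fluorescence (Ex 525/Em 598) read before and after 15 min in the dark.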

A short description of assay [15]: UWB1.289-WTBRCA1 Cancer Cell Toxicity qHTS against the NCATS CANVASS Library (AID 1347354). In a few lines: as §2
Assay [16] in a line: KB-8-5-11 Cancer Cell Toxicity qHTS against the NCATS CANVASS Library (AID 1347364). Further: nearly all actives have a fitted effect of over 75% in size. In a few lines: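 Plate 500 KB-8-5-11 cells per well in DMEM + 10% FBS, add compounds by pin transfer, incubate 72 hr at 37C. Add CellTiter-Glo, wait 10 minutes at room temperature, read luminescence.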
Assay [17] in a line: KB-3-1 Cancer Cell Toxicity qHTS against the NCATS CANVASS Library (AID 1347366). Further: nearly all actives have a fitted effect of over 75% in size. Put shortly: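 KB-3-1 cells (500 cells/well) in DMEM + 10% FBS were treated with compounds for 72 hr at 37C, 5% CO2. Viability was read as CellTiter-Glo luminescence after 10 minutes at room temperature.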
A short description of assay [18]: qHTS for Activators of p53 Stress Response Pathway screened against the NCATS CANVASS Library (AID 1347388). In a few lines: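 p53RE-bla HCT-116 cells (4000/well) were pre-incubated for 5 h, then treated with compound (11 points) for 16 h at 37C. After 2 h with CCF4, the 460/530 nm ratio gave reporter activation; CellTiter-Glo measured viability.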
Assay [19] in a line: qHTS for activators of dead-cell proteases activity screened against the NCATS CANVASS Library (AID 1347392).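 Further: luminescence from protease leaking out of membrane-damaged cells cleaving impermeant substrate; rising signal means more cytotoxicity.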 In a few lines: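 HepG2 cells, 2000/well, attached 18 h at 37C, then exposed to compounds (11-point qHTS) for 5 h. Dead-cell protease release read as luminescence from cell-impermeant AAF-aminoluciferin substrate after 15 min at room temperature.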
Assay [20] can be described thus: SW1088 Cancer Cell Toxicity qHTS against the NCATS CANVASS Library (AID 1347350). Further: series mostly up to about 38 µM; nearly all actives have a fitted effect of over 75% in size. Put shortly: as §1

This is an account of results in PubChem BioAssay (NCATS).

Inconclusive results are not listed. Unmarked numbers belong to inactive results. Activity calls are given as the source filed them. The call rests on the fitted dose curve; in most records, active means well fitted curve in the direction sought with a large enough effect; inconclusive means small, poorly fitted or top-dose-only effect, or another doubt; inactive means no such curve, though single readings can be large; an effect the other way counts as inactive or inconclusive.

With `C=C1C(=O)O[C@H]2[C@H]1CC/C(CO)=C\CC[C@@]1(C)O[C@@H]21`, the Potency in [1] is 7.47 µM (active); in assay [2], 2.96 µM (active); in assay [3], 5.9 µM (active); in [5], 13.2 µM (active); in assay [6], 4.72 µM (active); in [9] it was 21.7 µM (active). The Potency is 34.3 µM (active) in assay [10], 4.31 µM (active) in [11] and 34 µM (active) in assay [13]. For the same compound, the Potency entry in assay [4], in assay [7], in assay [12] and in assay [14] was “inactive” throughout. Further, the compound was classed as inactive in assay [8].

Take `CCCCCCC[C@@H](C/C=C/CCC(=O)NCCc1c[nH]c2ccccc12)OC`: the Potency entry in [2], in assay [15], in assay [4], in assay [16], in assay [17] and in assay [6] was “inactive” throughout. Besides, the Potency result in assay [7], in assay [9], in assay [18], in assay [10], in assay [19] and in assay [13] was “inactive” in each case. Further, the Potency entry in assay [14] was “inactive”. The Potency in assay [11] is 34.3 µM (active).

Regarding `C[C@@H]1C(=O)[C@]23CC[C@H]1C[C@]21O[C@H]2C(C)(C)C=CC(=O)[C@@]23COC1=O`, the Potency entry in assay [1], in assay [20], in assay [2], in assay [15], in [3] and in assay [4] was “inactive” throughout. In addition, the Potency entry in [16], in assay [5], in assay [17], in assay [7], in [9] and in [18] was “inactive” in each case. The Potency entry in [10], in [19], in assay [12], in [13] and in assay [14] was “inactive” in each case. Moreover, the Potency in assay [6] is 23.6 µM (active). Besides, the outcome in assay [8] was inactive.

On to `OCc1ccc2ocnc2c1`, for which the Potency result in assay [1], in assay [20], in assay [2], in assay [15], in [3] and in [4] was “inactive” each time. Also, the Potency result in assay [16], in assay [5], in [17], in [6], in [7] and in assay [9] was “inactive” throughout. Also, the Potency entry in assay [18], in assay [10], in assay [19], in [11], in assay [12] and in [13] was “inactive” throughout. For the same compound, the Potency result in assay [14] was “inactive”. Besides, the outcome in assay [8] was inactive.

`CC1C(=O)C23CCC1C[C@@]21O[C@H]2C(C)(C)C=CC(=O)[C@@]23COC1=O` (stereo partly specified): the Potency result in assay [1], in [20], in [2], in assay [15], in assay [3] and in assay [4] was “inactive” throughout. In addition, the Potency entry in assay [16], in [5], in assay [17], in assay [6], in assay [7] and in assay [9] was “inactive” each time. Further, the Potency result in assay [18], in [10], in assay [19], in [11], in assay [12] and in assay [13] was “inactive” in each case. Besides, the Potency result in assay [14] is “inactive”. The compound was classed as inactive in assay [8].

`C=C1C[C@@]23C=CC(=O)[C@@](C)(CCCC(C)C(=O)O)[C@@H]2C[C@@H]1CC3` (stereo partly specified): the Potency entry in [1], in assay [2], in assay [15], in assay [3], in assay [4] and in [16] was “inactive” throughout. The Potency entry in assay [5], in [17], in assay [6], in assay [7], in assay [9] and in assay [18] was “inactive” throughout. For the same compound, the Potency entry in [10], in assay [19], in [11], in [12], in [13] and in [14] was “inactive” each time. In addition, the outcome in assay [8] was inactive.
